# Measured values reported in article PMC7862700, “An all-to-all approach to the identification of sequence-specific readers for epigenetic DNA modifications on cytosine”.
# How the values were obtained:
# Assay in all cases: DAPPL (digital affinity profiling via proximity ligation, sequencing); 10 mM Tris-HCl pH 7.5, 50 mM NaCl, 1 mM DTT, 4% glycerol, room temperature, 30 min; GST-TFs on glutathione beads, 16-mer random dsDNA library, 0.1% formaldehyde crosslink after washing; high values mean tight binding
# FEV = target: T1, FEV (Homo sapiens, UniProt Q99581 1-238); details: protein: recombinant; tags: N-terminal GST; dsDNA, one strand shown
# T1 sequence: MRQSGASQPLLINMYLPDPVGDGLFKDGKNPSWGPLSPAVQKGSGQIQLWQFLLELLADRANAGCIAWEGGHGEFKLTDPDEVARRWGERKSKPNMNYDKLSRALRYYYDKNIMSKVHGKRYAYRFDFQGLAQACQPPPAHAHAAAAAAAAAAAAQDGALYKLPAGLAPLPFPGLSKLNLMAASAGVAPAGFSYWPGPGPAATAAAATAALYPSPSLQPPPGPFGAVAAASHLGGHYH
# How it was run: (§1)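 Binding signal is given per hexamer as its read frequency for a factor divided by its frequency in the tag-only sample. GST-fused human transcription factors were expressed in yeast, captured on glutathione beads, barcoded with DNA and pooled with that sample, then incubated with 200 nmole of a 16-mer random double-stranded DNA library in Tris/NaCl/DTT/glycerol buffer for 30 min at room temperature. The pools were then washed, crosslinked, proximity-ligated, amplified by PCR and sequenced on an Illumina NextSeq500.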
# ETV5 = ETV5 (Homo sapiens, UniProt P41161 1-510); details: protein: recombinant; tags: N-terminal GST; dsDNA, one strand shown
# How it was run: as §1
# HSF1 = HSF1 (Homo sapiens, UniProt Q00613 1-529); details: protein: recombinant; tags: N-terminal GST; chain copies: 3; dsDNA, one strand shown
# How it was run: as §1
# SPIC = target: T2, SPIC (Homo sapiens, UniProt Q8N5J4 1-248); details: protein: recombinant; tags: N-terminal GST; dsDNA, one strand shown
# T2 sequence: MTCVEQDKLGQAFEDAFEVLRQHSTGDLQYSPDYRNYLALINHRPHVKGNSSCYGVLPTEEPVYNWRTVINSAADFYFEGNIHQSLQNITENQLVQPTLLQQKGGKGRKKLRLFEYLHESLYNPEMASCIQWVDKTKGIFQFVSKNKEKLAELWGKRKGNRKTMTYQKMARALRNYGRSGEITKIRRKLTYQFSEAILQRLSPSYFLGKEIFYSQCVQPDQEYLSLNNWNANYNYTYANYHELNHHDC
# How it was run: as §1
# ELF4 = ELF4 (Homo sapiens, UniProt Q99607 1-663); details: protein: recombinant; tags: N-terminal GST; dsDNA, one strand shown
# How it was run: as §1
# ELK4 = target: T3, ELK4 (Homo sapiens, UniProt P28324-2 1-405); details: protein: recombinant; tags: N-terminal GST; dsDNA, one strand shown
# T3 sequence: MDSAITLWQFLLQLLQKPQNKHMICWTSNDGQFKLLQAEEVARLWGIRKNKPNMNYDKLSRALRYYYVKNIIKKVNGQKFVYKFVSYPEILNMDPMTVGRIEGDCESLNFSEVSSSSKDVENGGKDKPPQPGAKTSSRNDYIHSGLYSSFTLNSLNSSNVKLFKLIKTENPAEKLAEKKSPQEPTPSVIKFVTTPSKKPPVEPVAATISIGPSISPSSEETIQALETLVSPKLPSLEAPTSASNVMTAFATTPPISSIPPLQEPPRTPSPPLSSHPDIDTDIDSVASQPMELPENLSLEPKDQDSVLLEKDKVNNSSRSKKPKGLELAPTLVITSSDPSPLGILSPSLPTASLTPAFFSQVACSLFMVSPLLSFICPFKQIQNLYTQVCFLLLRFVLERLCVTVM
# How it was run: as §1
# ETV2 = target: T4, ETV2 (Homo sapiens, UniProt O00321 1-342); details: protein: recombinant; tags: N-terminal GST; dsDNA, one strand shown
# T4 sequence: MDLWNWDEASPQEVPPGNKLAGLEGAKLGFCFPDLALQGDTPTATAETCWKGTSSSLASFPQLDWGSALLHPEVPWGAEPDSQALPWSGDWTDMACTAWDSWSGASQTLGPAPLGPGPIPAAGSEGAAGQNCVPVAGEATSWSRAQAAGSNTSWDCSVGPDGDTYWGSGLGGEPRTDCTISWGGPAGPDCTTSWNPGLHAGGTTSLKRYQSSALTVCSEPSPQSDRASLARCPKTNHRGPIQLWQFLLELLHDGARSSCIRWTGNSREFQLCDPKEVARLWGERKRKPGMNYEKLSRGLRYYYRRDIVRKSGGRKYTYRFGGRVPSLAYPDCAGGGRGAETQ
# How it was run: as §1
# ELF3 = target: T5, ELF3 (Homo sapiens, UniProt P78545 1-371); details: protein: recombinant; tags: N-terminal GST; dsDNA, one strand shown
# T5 sequence: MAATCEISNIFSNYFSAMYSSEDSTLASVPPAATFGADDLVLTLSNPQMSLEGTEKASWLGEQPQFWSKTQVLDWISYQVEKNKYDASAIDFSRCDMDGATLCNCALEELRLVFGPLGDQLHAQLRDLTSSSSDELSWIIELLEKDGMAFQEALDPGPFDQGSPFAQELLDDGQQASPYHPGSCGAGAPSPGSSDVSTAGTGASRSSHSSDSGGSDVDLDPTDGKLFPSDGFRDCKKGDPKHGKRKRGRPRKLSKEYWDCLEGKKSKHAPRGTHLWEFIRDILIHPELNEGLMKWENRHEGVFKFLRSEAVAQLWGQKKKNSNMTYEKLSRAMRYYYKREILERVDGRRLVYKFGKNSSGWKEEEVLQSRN
# How it was run: as §1
# CRX = CRX (Homo sapiens, UniProt O43186 1-299); details: protein: recombinant; tags: N-terminal GST; dsDNA, one strand shown
# How it was run: as §1
# ETV1 = ETV1 (Homo sapiens, UniProt P50549 1-477); details: protein: recombinant; tags: N-terminal GST; dsDNA, one strand shown
# How it was run: as §1
# ERF = target: T6, ERF (Homo sapiens, UniProt P50548 1-548); details: protein: recombinant; tags: N-terminal GST; dsDNA, one strand shown
# T6 sequence: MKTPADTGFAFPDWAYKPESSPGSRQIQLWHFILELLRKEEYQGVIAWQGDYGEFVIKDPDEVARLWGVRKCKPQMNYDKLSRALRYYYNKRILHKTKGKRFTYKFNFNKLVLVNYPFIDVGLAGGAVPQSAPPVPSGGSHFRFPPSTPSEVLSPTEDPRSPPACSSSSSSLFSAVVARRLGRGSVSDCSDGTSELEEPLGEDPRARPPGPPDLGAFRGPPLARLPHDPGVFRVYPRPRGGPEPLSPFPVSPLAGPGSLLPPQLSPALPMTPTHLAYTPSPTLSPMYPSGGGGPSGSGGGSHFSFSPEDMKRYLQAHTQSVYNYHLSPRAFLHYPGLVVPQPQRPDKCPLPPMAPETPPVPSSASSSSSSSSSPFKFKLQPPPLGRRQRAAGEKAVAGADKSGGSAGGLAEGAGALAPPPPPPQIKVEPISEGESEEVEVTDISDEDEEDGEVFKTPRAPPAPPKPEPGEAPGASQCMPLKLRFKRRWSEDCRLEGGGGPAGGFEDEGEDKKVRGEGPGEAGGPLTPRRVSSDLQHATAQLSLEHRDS
# How it was run: as §1
# ETV3L = target: T7, ETV3L (Homo sapiens, UniProt Q6ZN32 1-361); details: protein: recombinant; tags: N-terminal GST; dsDNA, one strand shown
# T7 sequence: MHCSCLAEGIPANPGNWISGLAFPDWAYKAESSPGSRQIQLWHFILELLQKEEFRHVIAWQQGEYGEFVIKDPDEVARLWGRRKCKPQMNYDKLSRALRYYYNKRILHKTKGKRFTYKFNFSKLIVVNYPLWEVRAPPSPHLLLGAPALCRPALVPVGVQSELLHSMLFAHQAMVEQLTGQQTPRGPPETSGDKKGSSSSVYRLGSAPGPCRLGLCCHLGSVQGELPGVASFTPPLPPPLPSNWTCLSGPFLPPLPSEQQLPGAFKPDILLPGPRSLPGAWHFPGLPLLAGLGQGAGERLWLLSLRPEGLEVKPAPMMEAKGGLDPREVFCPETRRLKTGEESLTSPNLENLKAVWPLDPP
# How it was run: as §1
# ETS2 = target: T8, ETS2 (Homo sapiens, UniProt P15036 1-469); details: protein: recombinant; tags: N-terminal GST; dsDNA, one strand shown
# T8 sequence: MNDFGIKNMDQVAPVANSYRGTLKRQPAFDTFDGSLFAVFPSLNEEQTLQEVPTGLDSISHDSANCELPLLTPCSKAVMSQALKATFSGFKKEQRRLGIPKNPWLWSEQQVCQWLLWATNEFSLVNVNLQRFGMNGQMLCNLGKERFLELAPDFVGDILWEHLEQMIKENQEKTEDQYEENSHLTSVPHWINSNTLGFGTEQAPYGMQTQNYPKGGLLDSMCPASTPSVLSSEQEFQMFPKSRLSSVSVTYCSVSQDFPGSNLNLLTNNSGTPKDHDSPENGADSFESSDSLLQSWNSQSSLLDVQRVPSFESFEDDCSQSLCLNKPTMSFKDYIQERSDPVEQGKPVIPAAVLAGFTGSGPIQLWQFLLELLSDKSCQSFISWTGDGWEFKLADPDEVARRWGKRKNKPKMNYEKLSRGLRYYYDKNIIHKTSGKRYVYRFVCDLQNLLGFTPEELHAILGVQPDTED
# How it was run: as §1
# SPDEF = target: T9, SPDEF (Homo sapiens, UniProt O95238 1-335); details: protein: recombinant; tags: N-terminal GST; dsDNA, one strand shown
# T9 sequence: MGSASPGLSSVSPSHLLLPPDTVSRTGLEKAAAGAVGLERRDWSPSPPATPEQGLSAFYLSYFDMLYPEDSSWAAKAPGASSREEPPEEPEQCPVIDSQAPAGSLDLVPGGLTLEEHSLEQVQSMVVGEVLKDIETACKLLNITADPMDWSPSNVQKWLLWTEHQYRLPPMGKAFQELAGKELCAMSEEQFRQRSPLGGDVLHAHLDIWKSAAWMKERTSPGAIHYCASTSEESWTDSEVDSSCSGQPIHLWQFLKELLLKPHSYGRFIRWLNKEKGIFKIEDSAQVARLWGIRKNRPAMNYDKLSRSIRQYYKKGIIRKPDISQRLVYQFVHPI
# How it was run: as §1
# ETV7 = target: T10, ETV7 (Homo sapiens, UniProt Q9Y603 1-341); details: protein: recombinant; tags: N-terminal GST; dsDNA, one strand shown
# T10 sequence: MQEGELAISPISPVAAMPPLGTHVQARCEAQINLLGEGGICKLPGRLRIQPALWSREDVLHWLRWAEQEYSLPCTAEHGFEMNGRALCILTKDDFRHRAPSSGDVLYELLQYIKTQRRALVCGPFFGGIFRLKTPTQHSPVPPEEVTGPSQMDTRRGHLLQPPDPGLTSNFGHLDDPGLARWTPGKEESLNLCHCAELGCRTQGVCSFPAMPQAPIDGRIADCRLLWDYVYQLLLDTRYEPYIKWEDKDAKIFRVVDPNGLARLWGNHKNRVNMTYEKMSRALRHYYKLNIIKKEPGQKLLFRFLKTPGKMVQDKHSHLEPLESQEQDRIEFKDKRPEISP
# How it was run: as §1
# ELF5 = target: T11, ELF5 (Homo sapiens, UniProt Q9UKW6-2 1-255); details: protein: recombinant; tags: N-terminal GST; dsDNA, one strand shown
# T11 sequence: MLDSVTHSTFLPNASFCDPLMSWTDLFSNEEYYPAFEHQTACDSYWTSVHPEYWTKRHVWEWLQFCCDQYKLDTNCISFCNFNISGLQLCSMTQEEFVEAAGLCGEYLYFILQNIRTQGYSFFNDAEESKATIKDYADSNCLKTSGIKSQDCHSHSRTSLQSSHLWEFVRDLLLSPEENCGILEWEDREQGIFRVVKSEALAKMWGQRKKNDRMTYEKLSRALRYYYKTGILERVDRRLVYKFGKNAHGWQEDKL
# How it was run: as §1
# ETV3 = target: T12, ETV3 (Homo sapiens, UniProt P41162-2 1-143); details: protein: recombinant; tags: N-terminal GST; dsDNA, one strand shown
# T12 sequence: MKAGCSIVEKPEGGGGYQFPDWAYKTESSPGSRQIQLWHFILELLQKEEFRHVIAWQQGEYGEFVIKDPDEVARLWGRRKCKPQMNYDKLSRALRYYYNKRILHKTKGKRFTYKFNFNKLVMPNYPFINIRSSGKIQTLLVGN
# How it was run: as §1
# ETV6 = ETV6 (Homo sapiens, UniProt P41212 1-452); details: protein: recombinant; tags: N-terminal GST; dsDNA, one strand shown
# How it was run: as §1
# ETV6, sequence (P41212 whole entry): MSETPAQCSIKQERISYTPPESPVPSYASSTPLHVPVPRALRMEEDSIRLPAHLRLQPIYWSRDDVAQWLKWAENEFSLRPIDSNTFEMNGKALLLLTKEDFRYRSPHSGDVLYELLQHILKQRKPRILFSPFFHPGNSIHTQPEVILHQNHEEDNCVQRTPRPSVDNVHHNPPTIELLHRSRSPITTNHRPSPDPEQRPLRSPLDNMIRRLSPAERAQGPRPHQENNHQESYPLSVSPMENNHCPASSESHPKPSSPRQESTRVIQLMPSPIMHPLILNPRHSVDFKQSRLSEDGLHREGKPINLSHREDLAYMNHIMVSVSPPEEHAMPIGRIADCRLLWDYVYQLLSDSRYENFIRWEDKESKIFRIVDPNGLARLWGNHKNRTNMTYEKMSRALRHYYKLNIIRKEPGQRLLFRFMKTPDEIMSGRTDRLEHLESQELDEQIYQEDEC
# ETV1, sequence (P50549 whole entry): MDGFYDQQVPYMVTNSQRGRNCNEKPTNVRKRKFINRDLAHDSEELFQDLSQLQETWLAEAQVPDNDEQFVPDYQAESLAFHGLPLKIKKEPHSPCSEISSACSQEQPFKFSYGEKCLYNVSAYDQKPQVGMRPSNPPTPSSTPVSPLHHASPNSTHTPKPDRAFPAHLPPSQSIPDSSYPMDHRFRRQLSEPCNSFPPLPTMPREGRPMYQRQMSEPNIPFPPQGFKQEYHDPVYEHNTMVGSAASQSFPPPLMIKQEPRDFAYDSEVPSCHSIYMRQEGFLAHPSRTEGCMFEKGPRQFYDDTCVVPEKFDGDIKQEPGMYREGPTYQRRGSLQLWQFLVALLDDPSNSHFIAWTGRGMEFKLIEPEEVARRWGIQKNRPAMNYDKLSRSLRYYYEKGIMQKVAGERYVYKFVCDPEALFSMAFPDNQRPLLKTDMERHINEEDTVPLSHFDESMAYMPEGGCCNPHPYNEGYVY
# CRX, sequence (O43186 whole entry): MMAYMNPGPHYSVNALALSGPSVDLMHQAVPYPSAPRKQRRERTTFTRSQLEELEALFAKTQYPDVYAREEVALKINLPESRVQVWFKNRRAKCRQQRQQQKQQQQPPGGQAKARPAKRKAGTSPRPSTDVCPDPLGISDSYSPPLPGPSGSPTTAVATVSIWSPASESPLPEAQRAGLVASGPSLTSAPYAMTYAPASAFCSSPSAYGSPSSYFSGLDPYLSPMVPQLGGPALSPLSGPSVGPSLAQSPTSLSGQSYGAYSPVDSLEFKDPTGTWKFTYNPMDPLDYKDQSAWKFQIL
# ELF4, sequence (Q99607 whole entry): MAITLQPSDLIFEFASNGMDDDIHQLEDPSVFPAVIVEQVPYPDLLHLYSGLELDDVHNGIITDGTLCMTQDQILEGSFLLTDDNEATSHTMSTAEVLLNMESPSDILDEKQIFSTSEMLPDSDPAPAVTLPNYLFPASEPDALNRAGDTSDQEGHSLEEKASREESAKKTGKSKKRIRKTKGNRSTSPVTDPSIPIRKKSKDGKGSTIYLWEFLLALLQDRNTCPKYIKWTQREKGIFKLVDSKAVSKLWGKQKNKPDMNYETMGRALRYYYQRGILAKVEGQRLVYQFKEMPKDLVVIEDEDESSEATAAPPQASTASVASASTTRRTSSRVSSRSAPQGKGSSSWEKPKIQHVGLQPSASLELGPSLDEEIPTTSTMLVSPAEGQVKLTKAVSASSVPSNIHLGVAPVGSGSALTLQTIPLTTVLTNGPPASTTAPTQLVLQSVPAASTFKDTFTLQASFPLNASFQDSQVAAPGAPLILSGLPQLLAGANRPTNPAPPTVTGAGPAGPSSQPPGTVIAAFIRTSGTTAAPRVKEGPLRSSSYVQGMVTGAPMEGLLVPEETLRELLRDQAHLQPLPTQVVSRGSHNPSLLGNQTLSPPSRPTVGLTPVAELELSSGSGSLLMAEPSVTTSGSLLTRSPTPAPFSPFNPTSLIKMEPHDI
# ETV5, sequence (P41161 whole entry): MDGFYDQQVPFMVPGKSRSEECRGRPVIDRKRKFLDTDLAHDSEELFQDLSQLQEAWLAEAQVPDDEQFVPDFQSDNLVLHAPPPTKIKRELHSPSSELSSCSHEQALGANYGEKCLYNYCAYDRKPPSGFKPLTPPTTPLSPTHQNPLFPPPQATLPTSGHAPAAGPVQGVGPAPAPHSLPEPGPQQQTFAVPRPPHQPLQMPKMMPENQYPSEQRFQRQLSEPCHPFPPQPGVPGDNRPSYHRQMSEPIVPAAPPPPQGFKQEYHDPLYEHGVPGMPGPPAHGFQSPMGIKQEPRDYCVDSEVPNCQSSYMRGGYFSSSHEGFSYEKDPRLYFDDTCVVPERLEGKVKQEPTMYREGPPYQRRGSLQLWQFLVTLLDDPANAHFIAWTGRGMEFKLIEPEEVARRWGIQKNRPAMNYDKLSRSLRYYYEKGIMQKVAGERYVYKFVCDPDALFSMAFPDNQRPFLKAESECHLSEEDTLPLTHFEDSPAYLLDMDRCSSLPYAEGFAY
# HSF1, sequence (Q00613 whole entry): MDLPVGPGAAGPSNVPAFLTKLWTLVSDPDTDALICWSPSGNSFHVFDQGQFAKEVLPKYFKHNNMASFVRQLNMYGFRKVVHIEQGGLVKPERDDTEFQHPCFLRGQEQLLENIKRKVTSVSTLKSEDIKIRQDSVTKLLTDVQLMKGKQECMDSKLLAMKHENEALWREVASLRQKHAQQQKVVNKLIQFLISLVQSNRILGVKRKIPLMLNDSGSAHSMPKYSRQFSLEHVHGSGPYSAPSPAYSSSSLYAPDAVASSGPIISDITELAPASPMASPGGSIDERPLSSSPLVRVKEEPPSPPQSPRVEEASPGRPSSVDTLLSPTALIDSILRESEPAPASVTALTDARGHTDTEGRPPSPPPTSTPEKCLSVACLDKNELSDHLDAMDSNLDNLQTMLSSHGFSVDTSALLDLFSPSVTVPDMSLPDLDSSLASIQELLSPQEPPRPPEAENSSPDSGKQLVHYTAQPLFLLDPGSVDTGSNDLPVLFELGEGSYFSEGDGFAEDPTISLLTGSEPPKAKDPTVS
sequence,measurement,setting,value
GTTTCG,binding signal,FEV,"1.27 fold enrichment (6-mer frequency, TF over GST control)"
same,binding signal,ETV5,"1.28 fold enrichment (6-mer frequency, TF over GST control)"
same,binding signal,HSF1,"1.44 fold enrichment (6-mer frequency, TF over GST control)"
same,binding signal,SPIC,"1.24 fold enrichment (6-mer frequency, TF over GST control)"
same,binding signal,ELF4,"1.33 fold enrichment (6-mer frequency, TF over GST control)"
same,binding signal,ELK4,"1.34 fold enrichment (6-mer frequency, TF over GST control)"
same,binding signal,ETV2,"1.24 fold enrichment (6-mer frequency, TF over GST control)"
same,binding signal,ELF3,"1.09 fold enrichment (6-mer frequency, TF over GST control)"
same,binding signal,CRX,"1.09 fold enrichment (6-mer frequency, TF over GST control)"
same,binding signal,ETV1,"1.27 fold enrichment (6-mer frequency, TF over GST control)"
same,binding signal,ERF,"1.38 fold enrichment (6-mer frequency, TF over GST control)"
same,binding signal,ETV3L,"1.33 fold enrichment (6-mer frequency, TF over GST control)"
same,binding signal,ETS2,"1.15 fold enrichment (6-mer frequency, TF over GST control)"
same,binding signal,SPDEF,"1.27 fold enrichment (6-mer frequency, TF over GST control)"
same,binding signal,ETV7,"1.27 fold enrichment (6-mer frequency, TF over GST control)"
same,binding signal,ELF5,"1.12 fold enrichment (6-mer frequency, TF over GST control)"
same,binding signal,ETV3,"1.32 fold enrichment (6-mer frequency, TF over GST control)"
same,binding signal,ETV6,"1.23 fold enrichment (6-mer frequency, TF over GST control)"
